In the library only some 12% were active in any assay of this set; here they are far more common.
HP1b chromo inh – blocks HP1-beta chromodomain binding to methylated histone tails | AID 540317 | AlphaScreen HP1-beta / biotin-H3K9me3 peptide binding | 0.56% of 390,000 active | Potency, µM (series often up to 114 µM), inactives show at the highest dose activity change, negative = inhibition, hits mostly inhibitors; also: potency is read from the fitted curve at half-maximal effect; nearly all actives have a fitted effect of over 70% in size
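HP1-beta protein (50 nM final) preincubated 30 min at room temperature with biotinylated H3(1-18)K9me3 peptide (50 nM) in PBS pH 7.4, 0.01% Tween-20, then compound added for 30 min. AlphaScreen streptavidin donor/nickel chelate acceptor beads (10 ug/mL final), 30 min dark, luminescence read.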
G9a block – blocks human histone lysine methyltransferase G9a | 8.8% of 350,000 active | Potency, µM (series often up to 102 µM), without a hit: at the highest dose activity, negative = inhibition, actives largely listed as inhibitors | Q96KQ7 | G9a H3K9 monomethylation, AlphaScreen, 2 h | AID 504332; also: potency is read from the fitted curve at half-maximal effect; % is scaled to controls: 0 for no effect and ±100 for the full control effect; nearly all actives have a fitted effect of over 75% in size
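Quantitative HTS format: methyltransferase activity on a biotin-tagged H3K9 peptide is measured by AlphaScreen, using a rabbit anti-monomethyl-H3K9 antibody with streptavidin donor and anti-IgG acceptor beads. Final levels are 20 nM enzyme, 500 nM peptide, 20 uM SAM; 2 h RT.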
PI5P4Ka inh – blocks human PI5P4K alpha kinase activity | 1.2% of 330,000 active | PI5P4Kalpha enzyme, ADP-Glo luminescence, 60 min; hits give low values | AID 652105 | P48426 | max response, %; active = max response of -50% or lower; inconclusive = between -30% and -50%; inactive = -30% or higher; also: value at the top dose of about 77 µM; % is scaled to controls: 0 for no effect and ±100 for the full control effect
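Reactions run in 0.038 M HEPES pH 7.4, 0.28 mM EGTA, 0.1% CHAPS and 5% DMSO, with PI5P4Kalpha, substrate, compound and 5 microM ATP final, one hour at room temperature. Readout is ADP-Glo luminescence.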
BAZ2B block – inhibitors of human BAZ2B bromodomain. AID 504333. 4.4% of 360,000 active. Q9UIF8. Potency, µM (doses to about 114 µM), inactives show at the highest dose activity change, negative = inhibition, usual class: inhibitors. AlphaScreen BAZ2B-H3K14Ac peptide displacement; also: potency is read from the fitted curve at half-maximal effect; % is scaled to controls: 0 for no effect and ±100 for the full control effect; nearly all actives have a fitted effect of over 60% in size
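Compounds, titrated to a top concentration of 110 uM, were incubated 30 min at room temperature with preformed BAZ2B/acetyl-K14 H3 peptide complex (50 nM each). Proximity signal was measured by AlphaScreen after 20 min with beads.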
JMJD2A Tudor inh – inhibitors of human JMJD2A Tudor domain | O75164 | AlphaScreen JMJD2A-Tudor / H3K4me3 peptide binding | Potency, µM (highest dose often 114 µM), for the others: top-dose activity change, negative = inhibition, most hits filed as inhibitors | 4.4% of 390,000 active | AID 504339; also: potency is read from the fitted curve at half-maximal effect; % is scaled to controls: 0 for no effect and ±100 for the full control effect; nearly all actives have a fitted effect of over 50% in size
Target sequence (O75164 whole entry, looked up, the tested form may be a part): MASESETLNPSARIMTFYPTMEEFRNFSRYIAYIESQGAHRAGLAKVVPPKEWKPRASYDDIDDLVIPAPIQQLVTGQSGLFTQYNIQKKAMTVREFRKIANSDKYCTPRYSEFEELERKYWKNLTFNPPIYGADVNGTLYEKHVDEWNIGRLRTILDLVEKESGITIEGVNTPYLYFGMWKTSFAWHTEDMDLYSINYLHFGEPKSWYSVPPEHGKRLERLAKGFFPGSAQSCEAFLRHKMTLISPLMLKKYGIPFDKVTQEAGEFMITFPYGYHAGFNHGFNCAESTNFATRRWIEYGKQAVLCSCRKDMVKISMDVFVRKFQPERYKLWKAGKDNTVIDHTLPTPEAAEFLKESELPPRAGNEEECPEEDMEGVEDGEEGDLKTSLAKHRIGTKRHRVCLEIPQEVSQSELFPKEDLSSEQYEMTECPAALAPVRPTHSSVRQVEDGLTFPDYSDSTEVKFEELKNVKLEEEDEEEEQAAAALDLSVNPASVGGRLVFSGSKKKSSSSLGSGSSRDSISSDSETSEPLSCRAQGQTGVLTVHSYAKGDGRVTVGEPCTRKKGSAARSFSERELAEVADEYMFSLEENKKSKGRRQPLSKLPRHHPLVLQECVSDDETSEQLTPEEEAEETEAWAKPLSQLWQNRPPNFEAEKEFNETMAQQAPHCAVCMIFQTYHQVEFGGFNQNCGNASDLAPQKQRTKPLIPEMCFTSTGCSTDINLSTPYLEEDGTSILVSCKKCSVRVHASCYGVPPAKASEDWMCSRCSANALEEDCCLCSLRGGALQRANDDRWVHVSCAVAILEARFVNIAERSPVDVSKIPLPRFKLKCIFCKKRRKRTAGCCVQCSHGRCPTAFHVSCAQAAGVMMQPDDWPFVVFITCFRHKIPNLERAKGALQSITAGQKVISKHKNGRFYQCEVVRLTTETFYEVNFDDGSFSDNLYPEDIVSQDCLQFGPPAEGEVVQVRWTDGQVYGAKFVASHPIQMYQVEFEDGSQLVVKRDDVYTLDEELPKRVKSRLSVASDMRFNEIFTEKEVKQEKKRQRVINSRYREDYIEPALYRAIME
PLK1 PBD inh – inhibitors of human PLK1 polo-box domain binding. P53350. Plk1 PBD binding of FITC phosphopeptide, fluorescence polarization. Potency, µM, for the others: max response, negative = inhibition, hits mostly inhibitors. 2.8% of 360,000 active. AID 720504; also: potency is read from the fitted curve at half-maximal effect; series mostly up to about 57 µM; % is scaled to controls: 0 for no effect and ±100 for the full control effect; nearly all actives have a fitted effect of over 65% in size
The depositor's hits bear a star; ? = inconclusive; . = not tested or not shown; ! = repeats disagree; [ ] = another dose, or the depositor's remark. Unless noted, calls follow the shape of the dose curve; as a rule, active = well fitted curve in the direction sought with a large enough effect; inconclusive = small, poorly fitted or top-dose-only effect, or another doubt; inactive = no such curve, though single readings can be large; an effect the other way counts as inactive or inconclusive.

SMILES | HP1b chromo inh | G9a block | PI5P4Ka inh | BAZ2B block | JMJD2A Tudor inh | PLK1 PBD inh
C#CCOCCOCCOCCNc1nc(N2CCN(C(=O)[C@H](CCC(=O)O)n3cc(C(N)CC(C)C)nn3)CC2)nc(N2CCN(C(=O)[C@H](Cc3cc4ccccc4[nH]3)n3cc(C(N)[C@H](C)CC)nn3)CC2)n1 (stereo partly specified) | 16.2% | ? | -12.3 | 50.1µM* | 56.2µM* | -9.9%
O=C(c1cncc(Br)c1)N1CCN(S(=O)(=O)c2ccccc2C(F)(F)F)CC1 | 3.0% | 18.8% | 5.1 | -10.9% | ? | 21.2µM*
CCN(CC)C(=O)Cn1cc(SCC(=O)Nc2cc(C)on2)c2ccccc21 | 14.2% | -6.7% | -5.5 | -11.8% | 89.1µM* | ?
Cc1cc(NC(=O)CN2CCCCC2)no1 | ? | ? | -19.1 | 56.2µM* | ? | -7.5%
COc1ccccc1/C=C/C=N/NC(=O)CN1CCN(S(=O)(=O)c2ccc(C)cc2)CC1 | 11.2% | 1.1% | 1.1 | -6.2% | -14.5% | 0.6%
Cc1csc(=Nc2ccccc2)n1Cc1ccco1 | ? | 39.8µM* | 1.3 | 63.1µM* | 44.7µM* | ?
CCOC(=O)c1c(S(=O)(=O)N2CCCC(C(=O)N3CCN(c4cc(C)ccc4C)CC3)C2)c(C)n(C)c1C (stereo unspecified) | -6.3% | -7.1%[59 µM] | . | -18.2% | ? | .
C=CCNC(=O)C1CC(=O)N(c2ccc(Br)cc2)C1 (stereo unspecified) | 57.7% | 8.6%[59 µM] | -4.7 | -0.3% | 3.3% | -1.2%
CCCC(=O)NC(c1ccc(N(C)C)cc1)c1ccc2cccnc2c1O (stereo unspecified) | -17.3% | 3.8%[59 µM] | -21.6 | 7.1%[0.457 µM] | 22.4µM* | 26.7µM*
O=C(CSc1nccn1-c1ccc(F)cc1)Nc1nc2ccccc2s1 | 3.1%[57 µM] | -5.2%[59 µM] | . | -7.2% | -10.0% | .
O=C(Nc1nc2c(F)cc(F)cc2s1)c1ccc([N+](=O)[O-])o1 | 24.7% | . | -3.3 | 25.9% | -11.8% | -20.0%
Cc1ccc2oc(=O)c(/C=C(\O)CC(C)C)nc2c1 | 17.8% | 50.1µM* | 6.3 | -35.3% | -16.9% | -10.0%
COc1ccc(C2C(C(=O)c3ccco3)=C(O)C(=O)N2CC2CCCO2)c(OC)c1 (stereo unspecified) | -18.4% | ? | -9.5 | -11.3% | ? | -11.5%
COc1ccc(-c2nc(CS(=O)CC(=O)NCCCN3CCOCC3)c(C)o2)cc1OC (stereo unspecified) | 4.5%[57 µM] | -18.0% | 4.8 | 5.1% | -3.0% | -14.4%
O=C(Nc1ccc(Cl)cc1Cl)c1cccc(N2C(=O)C=CC2=O)c1 | ? | ? | -51.1* | 3.6% | 3.16µM* | 1.89µM*
COc1cc(/C=C2\C(=O)N(c3cccc(C(=O)O)c3)N=C2C)ccc1OCc1ccccc1 | . | . | -7.6 | . | . | 1.06µM*
NNc1nc(C(F)(F)F)nc2ccccc12 | 23.4% | 31.6µM* | 0.4 | 2.1% | 5.8% | -3.7%
Cc1oc(C)c2c(=O)ccc3c(c12)OC(N)=C(C#N)C3c1ccccc1Cl (stereo unspecified) | -28.3% | 28.2µM* | ? | ? | -2.7%[11.4 µM] | ?
CC(C)c1ccc(NC(=O)CCS(=O)(=O)c2ccc(Br)s2)cc1 | 15.1% | ? | . | 0.3% | -12.3% | .
CC(=O)N(/N=C1/C(=O)Nc2ccccc21)c1ccccc1 | ? | 14.1µM* | 14.6 | -36.9% | ? | ?
NS(=O)(=O)c1ccc(CCNCC(=O)NC2CC2)cc1 | ? | 50.1µM* | 10.3 | ? | 4.47µM* | 1.8%
Cn1c(SCC(=O)N2CCOCC2)nnc1-c1ccncc1 | 7.4% | -11.8%[59 µM] | -1.6 | 6.9% | 0.7% | -7.9%
S=c1[nH]nc(-c2ccccc2)n1/N=C/c1cccc(Br)c1 | 16.7% | -42.5%[0.501 µM] | -6.0 | -1.7% | -25.2% | ?
Cc1cccc(Nc2ccc(S(=O)(=O)N3CCOCC3)cc2[N+](=O)[O-])c1 | ? | ? | -9.5 | ? | 10µM* | -7.0%
COc1ccc(-c2nnc3sc(-c4ccco4)nn23)cc1OC | 31.8% | ? | . | -12.1% | -13.2% | -7.8%
SMILES | HP1b chromo inh | G9a block | PI5P4Ka inh | BAZ2B block | JMJD2A Tudor inh | PLK1 PBD inh
CN(C)S(=O)(=O)c1ccc2c(c1)c(=O)c(C(=O)N1CCN(c3cccc(Cl)c3)CC1)cn2C | 28.7% | -1.6%[59 µM] | . | . | -16.7% | .
Nc1nc(SCC(=O)c2cccc([N+](=O)[O-])c2)n[nH]1 | 10.5% | 2.51µM* | 4.8 | -27.2% | -11.6% | ?
COc1ccccc1NS(=O)(=O)c1cc(C(=O)NC2CC(C)(C)NC(C)(C)C2)ccc1Cl | 49.4% | . | 4.1 | . | -2.3% | -9.1%
Cc1cnc(C=NNC(N)=S)c2cccc(N)c12 | ? | . | -53.2* | . | 50.1µM* | 23.8µM*
Cc1c(N=c2scc(-c3ccccc3)n2CCO)c(=O)n(-c2ccccc2)n1C | 27.4% | ? | -1.2 | -12.0% | -21.8% | -10.5%
O=C/C(=C\Nc1ccc(Cl)cn1)c1nc2ccccc2o1 | 6.6% | ? | -8.8 | -8.5% | 12.6µM* | 0.8%
COc1ccc2cc(S(=O)(=O)N3CCCCCC3)ccc2c1 | 24.4% | . | -2.8 | 13.8% | 7.6% | ?
CC1CCCC(C)N1C(=O)c1ccc(S(=O)(=O)NCc2ccco2)cc1 (stereo unspecified) | 23.1% | 18.7%[59 µM] | -3.7 | 0.4% | 2.8% | 3.7%
CN(C)CCCN(C(=O)/C=C/c1cccs1)c1nc2ccc(F)cc2s1 | 47.2% | ? | -9.0 | . | 37.6% | 3.8%
CC(C)NC(=O)C1(C)CN(S(C)(=O)=O)CC(=O)N1CC(F)(F)F (stereo unspecified) | . | . | -0.5 | . | . | -3.4%
Cc1ccc2cccc(OC(=O)c3c(F)cccc3Cl)c2n1 | . | . | 53.2 | . | . | 4.4%
Cc1cc(C)n2nc(C(=O)OCC(=O)Nc3ccc(F)cc3F)nc2n1 | 11.9% | 3.8%[59 µM] | 1.2 | -1.6% | -6.9% | -5.7%
O=C(CNCCc1ccccc1)Nc1ccc(C(=O)N2CCCCC2)cc1 | ? | 11.2µM* | 4.3 | 39.8µM* | 22.4µM* | 4.0%
O=C(O)c1cc(C(=O)O)cc(N2C(=O)CSC2=S)c1 | -8.4% | 17.8µM* | 5.6 | ? | 4.0% | -3.3%
Cc1c(CCC(=O)O)c(=O)oc2c(C)c3occ(-c4ccc(Cl)cc4)c3cc12 | ? | ? | -17.3 | 56.2µM* | ? | 29.9µM*
Cc1c(C(=O)N(Cc2ccc(N(C)C)cc2)CC2CCCO2)oc2ccc(Br)cc12 (stereo unspecified) | ? | 12.6µM* | . | 10µM* | 12.6µM* | .
CC1(C)OC(=O)N(CC(=O)Nc2cccc(C(F)(F)F)c2)C1(C)O (stereo unspecified) | 26.1% | -27.4% | 3.7 | 5.3% | -2.9% | -4.0%
CCOc1ccccc1N1CCN(C(=O)c2ccccc2)CC1 | 39.1% | 6.1%[12.7 µM] | 1.6 | 26.7% | -4.9% | -5.5%
COCCNC(=O)C1(C)CCN(Cc2cccc(Oc3ccccc3)c2)C1 (stereo unspecified) | . | . | -3.4 | . | . | -4.7%
COc1cc2c(cc1OC)n(CC(=O)c1cccc(Cl)c1)c(=O)n1nc(CCn3nc(C)cc3C)nc21 | 22.8% | 10.5%[59 µM] | . | -2.7% | -10.7% | .
